Source: PubChem BioAssay
The list is not random: actives were taken first. Their share in the collection is about 2.1%.
M18AAP inhibitor: blocks P. falciparum M18 aspartyl aminopeptidase; recombinant PfM18AAP, H-Glu-NHMec fluorogenic cleavage; inhibition, % at 7.35 µM; 1.2% of 290,000 active; AID 1822;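 active means inhibition above the campaign mean inhibition over all tested compounds plus 3 SD, cut at about 28% in these data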
Calb FLC: affects C. albicans growth with fluconazole. 0.57% of 300,000 active. C. albicans CaCi-2 (fluconazole-resistant clinical isolate) + fluconazole, Alamar Blue growth, 48 h. growth inhibition, % (no concentration beside the values);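 active means growth inhibition above about 58% in most replicates, limit read from the data, passing the limit was not always enough; inconclusive means exactly half the replicates above a set limit; inactive means most replicates below a set limit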;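 further: all wells also contain fluconazole at 8 µg/ml as a sub-toxic cotreatment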
Rin1 Abl inh: inhibitors of human Rin1-Abl protein interaction. 0.4% of 360,000 active. inhibition, % at 7.35 µM. AID 588664. TR-FRET Rin1/Abl binding, biochemical; in the data active means inhibition above about 5%, passing the limit was not always enough
CTSL1 counter: cathepsin L1 inhibition, PFM18AAP counter-screen; recombinant F. hepatica cathepsin L1, Z-Leu-Arg-MCA fluorescence; inhibition, % at 5.96 µM; 0.49% of 300,000 active; AID 1906;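 active means inhibition above the mean of all tested compounds plus 3 SD, set per screening campaign, cut at about 17% in these data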
Each line names hits and unclear results; the compound was inactive in the other large screens.

O=C(c1ccco1)N(CCC(c1ccccc1)c1ccco1)Cc1ccccc1 (centres undefined)	CTSL1 counter 31.0
CCCCCCCCCCC[N+](C)(C)CC/C=C1/c2ccccc2Sc2ccc(Cl)cc21	Calb FLC 84.5
C=CCNC(=O)c1cc(-c2ccncc2)nc2c(C)cc(C)cc12	none
COc1ccc(/C(C)=N/Nc2ccc(C(=O)O)cc2)c(OC)c1	M18AAP inhibitor 28.5
Cc1cccc(C)c1OCc1nc2ccccc2c(=O)n1/N=C/c1c[nH]c2ccccc12	none
CS(=O)(=O)c1ccc(-c2nnc(NC(=O)c3ccc(S(=O)(=O)N4CCCC4)cc3)o2)cc1	none (no result: M18AAP inhibitor)
CN(CCC#N)C(=S)Nc1ccc(S(=O)(=O)N2CCOCC2)cc1	none
COC(=O)c1cc(NC(=O)c2ccccc2)c(=O)oc1C	none
O=C(O)CCn1cc(/C=C2\NC(=S)N(c3ccccc3)C2=O)c(-c2ccc(Br)cc2)n1	CTSL1 counter 18.7
OCCN1CCN(c2ncnc3sc4c(c23)CCCC4)CC1	none
NC(=O)CN(c1ccc(Oc2ccccc2)cc1)S(=O)(=O)c1ccccc1	none
Cc1ccc(S(=O)(=O)c2nc(-c3cccs3)oc2NCCCN(C)C)cc1	none
CCOc1ccc(NS(=O)(=O)c2cccc(C(=O)N3CCN(C/C=C/c4ccccc4)CC3)c2)cc1	none (no result: M18AAP inhibitor, Calb FLC, CTSL1 counter)
CCNC(=S)NNC(=O)c1csc(C)c1	M18AAP inhibitor 28.2
CCOc1cccc(-c2c(C(=O)N/N=C(\C)c3ccccn3)nnn2-c2nonc2N)c1	Calb FLC 82.0
S=C(NCc1ccncc1)Nc1ccc(Br)cc1Cl	none
CCNc1nc(NCC)nc(N(C#N)CCOc2ccccc2)n1	none
COCCNC(=O)CCCn1c(=O)c2cc(OC)c(OC)cc2n(CC(=O)NCCC2=CCCCC2)c1=O	Calb FLC 51.1
COc1ccc(C(=O)c2c(C(F)(F)F)oc3c2C(=O)c2ccccc2C3=O)cc1	CTSL1 counter 27.7
O=C1Nc2ccc(F)cc2C12OCCO2	none
O=C(O)c1cnc(-c2ccccc2)nc1Sc1cccc(Cl)c1	none
CC1(C)CC(N2CCN(Cc3ccccc3)CC2)=CC(=[N+]2CCCCC2)C1	Calb FLC 82.7
O=C(c1ccc(C(=O)N2CCN(c3ccccc3F)CC2)nc1)N1CCN(c2ccccc2F)CC1	Calb FLC 95.1
COc1ccc(N2CCN(C(CNC(=O)C3CCCCC3)c3ccco3)CC2)cc1 (centres undefined)	none (no result: M18AAP inhibitor)
O=[N+]([O-])c1cccc(C(=S)N2CCN(c3ccc(F)cc3)CC2)c1	none
COc1ccc(OC)c(CNC(=O)CCC(=O)N2Cc3cccc(OC)c3Oc3ncccc32)c1	none
CCOc1ccc(S(=O)(=O)NCCC(=O)NCC(c2ccc(F)cc2)N2CCOCC2)cc1 (centres undefined)	CTSL1 counter 18.1 (no result: M18AAP inhibitor)
CN(C)c1nc(Cl)nc(N(C#N)CCOc2ccccc2)n1	Calb FLC 113.0
Cc1cc(C)n2nc(SCC(=O)Nc3ccccc3)nc2n1	none
Cc1ccc(C)c(S(=O)(=O)N2CCN(Cc3ccc(O)c4ncccc34)CC2)c1	Calb FLC 109.9
CN(C)c1ccc(N2C(=O)CSC2=S)cc1	none
Cc1cc(Sc2ncnc(N)c2[N+](=O)[O-])ncn1	Calb FLC 101.1
O=C(NCCO)Nc1ccc2nc(-c3ccco3)c(-c3ccco3)nc2c1	M18AAP inhibitor 36.6 (no result: Calb FLC, Rin1 Abl inh)
CN(C1=C(N2CCCCC2)C(=O)c2ccccc2C1=O)c1ccccc1	none
COCCn1c(SCC(=O)NCc2ccc3c(c2)OCO3)nc2ccccc2c1=O	none
Clc1ccc(N=c2ssnc2Cl)cc1	none
CCOC(=O)c1ccc(CNCc2ccccc2)cc1	none
O=C(CCl)Nc1cn(-c2ccccc2)nc1-c1ccc(F)cc1	CTSL1 counter 77.1
O=C(CN1CCC(Cc2ccccc2)CC1)N1CCc2ccccc2C1	none
CCCCNC(=S)NNC(=O)c1csc(C)c1	none
CC1CCN(c2ccccc2NC(=S)NC(=O)C(C)(C)C)CC1	none
O=C(NCCC1=CCCCC1)C(=O)NCc1ccccc1Cl	none
O=C(c1ccc(Cl)c(S(=O)(=O)N2CCCC2)c1)N1CCN(c2ccccc2)CC1	CTSL1 counter 34.7
CC(=O)[C@]1(O)Cc2c(O)c3c(c(O)c2[C@@H](O[C@H]2C[C@H](N)[C@H](O)[C@H](C)O2)C1)C(=O)c1ccccc1C3=O	Calb FLC 77.6 (no result: M18AAP inhibitor, Rin1 Abl inh)
Cc1cc(Sc2nc(N)ncc2[N+](=O)[O-])ncn1	Calb FLC 105.1
O=C(CCl)N1c2ccccc2SCC1c1ccccc1 (centres undefined)	Calb FLC 81.8
COc1ccc(CN(CCC(c2ccccc2)c2ccco2)C(=O)c2ccco2)cc1 (centres undefined)	CTSL1 counter 23.4
O=C(NCc1ncc(C(F)(F)F)cc1Cl)Nc1ccccc1	none
CCOC(=O)c1cc2c(=O)n3ccccc3nc2n(CCOC)c1=NC(=O)c1ccncc1	Calb FLC 113.7
Oc1ccc(CN2CCCCC2)c2cccnc12	Calb FLC 103.0
S=C(Nc1ccc(N2CCOCC2)cc1)Nc1ccc2nc(-c3ccco3)c(-c3ccco3)nc2c1	M18AAP inhibitor 44.5
COc1ccc(CNc2nc(NC(C)=O)nn2-c2ccccc2)cc1	none
CCCCCCCCC(=O)NNC(=O)c1c(O)c2ccccc2n(CC)c1=O	Calb FLC 93.9
O=C(COC(=O)c1ccc([N+](=O)[O-])s1)Nc1cccc(S(=O)(=O)NC2=NCCCCC2)c1	CTSL1 counter 70.1
COc1cccc2sc(=NC(=O)CS(=O)(=O)c3ccc(Cl)cc3)n(C)c12	Calb FLC 99.1 (no result: M18AAP inhibitor)
Cc1ccc2oc(=O)c3cnn(CC(=O)N(CCC(C)C)Cc4ccco4)c3c2c1	none
O=C(Nc1nnc(C2CC2)o1)c1ccc(S(=O)(=O)N2CCCc3ccccc32)cc1	Calb FLC inconclusive (no result: M18AAP inhibitor)
CC(=O)OCc1c(C(F)(F)F)nn(C)c1SCc1ccc(Cl)cc1	none
CCCCn1c(=O)c(CCC(=O)OCC(=O)NCc2ccc(OC)c(OC)c2)nc2ccccc21	Calb FLC 76.9
CC(SC(=S)N1CCCC1)C(=O)O (centres undefined)	none
C/C(CC(=O)Nc1cc(Cl)ccc1Cl)=N\NC(N)=S	none
CCOC(=O)c1c(-c2ccccc2)oc2ccc(OCC(O)CN(C)C)cc12 (centres undefined)	Calb FLC 93.8
COc1cccc(C(=O)Nc2nnc(-c3ccc(F)cc3)o2)c1	Calb FLC 83.0 (no result: M18AAP inhibitor)
CCC(C)NC(=O)C(Cc1ccccc1)NS(=O)(=O)c1ccc2c(c1)CCC(=O)N2 (centres undefined)	none
CCOC(=O)c1c(-c2ccccc2)oc2ccc(OC(C)C(=O)O)cc12 (centres undefined)	none
Cc1ccc([N+](=O)[O-])cc1NC(=O)CSc1n[nH]c(-c2cccnc2)n1	none
CCN(CC)C(=O)CSc1nnc(-c2ccccc2)o1	none
